In the library only some 3.8% were active in any assay of this set; here they are far more common.
CR mimetic SO: yeast age-related superoxide inhibition as caloric restriction mimetic; S. cerevisiae aged cells, superoxide DHE fluorescence; hits give low values; superoxide response (% of plate mean), % at 10 µM; 330,000 compounds, 0.18% hits;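 active = superoxide response under a set limit, about three screen SD below normal, cut at about 65% in these data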;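 also: yeast aged for seven days with compound at 30 °C before DHE staining; 100% = average MFI of all compound-treated wells on the plate with controls excluded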
tim23-1 inh: tim23-1 yeast growth inhibition; inhibition, % at 20 µM; AID 463212; S. cerevisiae tim23-1 growth, BacTiter-Glo luminescence, 24 h; 330,000 compounds, 1.3% hits;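 active = growth inhibition of the mutant yeast at or above 50%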;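 also: temperature-sensitive mutant grown at 25 °C; plate controls were DMSO-treated mutant yeast for no effect and medium wells lacking yeast for full effect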
NALP3 yeast inh: blocks the NALP3 inflammasome reconstituted in yeast; Yeast reconstituted NLRP3/ASC/caspase-1, beta-gal luminescence, 24 h; inhibition, % at 10 µM; 330,000 compounds, 0.39% hits; AID 2825;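 active = inhibition of 50% or more; inactive = inhibition below 50%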;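 also: plate controls were induced DMSO wells for no effect and uninduced yeast grown without galactose for full effect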
tim10-1 inh: tim10-1 yeast growth inhibition. S. cerevisiae tim10-1 ts strain growth, BacTiter-Glo, 24 h. 330,000 compounds, 2.2% hits. inhibition, % at 20 µM. AID 463190;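 active = inhibition of at least 40%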;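 also: mutant grown at 25 °C; 0% = DMSO wells with yeast and 100% = wells holding no yeast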
TIM10 inh: inhibits growth of TIM10 yeast strain | S. cerevisiae TIM10 strain growth, BacTiter-Glo luminescence, 24 h | inhibition, % at 10 µM | 330,000 compounds, 1.4% hits;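 active = inhibition of 40% or more at the single tested concentration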;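 also: wild-type TIM10 isogenic control strain grown at permissive 25 °C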
tim10-1 conf: tim10-1 yeast growth inhibition, confirmed. shares compounds with tim10-1 inh. S. cerevisiae tim10-1 ts strain growth, BacTiter-Glo, 24 h. inhibition, % at 20 µM. 7,400 compounds, 56% hits;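 active = inhibition of yeast growth at or above a set limit in either of two repeat tests at 20 µM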;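 also: tim10-1 mutant grown at permissive 25 °C to find synthetic lethal compounds; 0% = DMSO yeast wells and 100% = medium wells without yeast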
An asterisk follows results filed as active; nt = no result shown.

SMILES	CR mimetic SO	tim23-1 inh	NALP3 yeast inh	tim10-1 inh	TIM10 inh	tim10-1 conf
Nc1nc(-c2ccccc2)c(N=Nc2ccccc2Cl)s1	120	26	37	55*	38	27
CC1CCCCN1C(=O)COC(=O)c1ccc2c(c1)C(=O)N(Cc1ccco1)C2=O (configuration not stated)	91	31	10	9	3	nt
CCOC(=O)c1c(OCCO)nn(-c2ccc(Cl)cc2)c1N	99	2	-3	-8	2	nt
CC(C)(C)OC(=O)C[C@H]1C/C=C\C[C@@H](CC(=O)N(CCO)Cc2ccccc2)C(=O)N[C@H](Cc2ccccc2)COC1=O	91	2	4	-1	-1	nt
O=C(COC(=O)CCc1ccccc1)NC12CC3CC(CC(C3)C1)C2	103	32	-11	43*	14	28
COc1cccc(Oc2cn[nH]c2-c2ccc(OC)cc2O)c1	118	41	29	-21	19	nt
CCOC(=O)/C=C/C(=O)N1CCc2ccccc21	90	32	14	47*	20	40*
Cc1ccc(-n2c(C)nn(CCOc3ccccc3)c2=O)cc1	108	3	6	19	7	nt
Cc1ccc(S(=O)(=O)NCc2ccc(C(=O)N3CCc4ccccc4C3)cc2)cc1	100	38	11	47*	28	28
CS(=O)(=O)N(CC(=O)Nc1cccc(F)c1)Cc1ccccc1	84	7	4	49*	-12	5
Cc1ccc(C(=O)O/N=C(/c2nonc2N)N(C)C)cc1	75	31	10	67*	25	62*
CCCC[n+]1c(-c2ccc(Cl)cc2Cl)csc1Nc1ccccc1	105	-2	13	10	9	nt
CC(Sc1ccc(Cl)cc1)C(=O)Nc1ccc2c(c1)OCO2 (configuration not stated)	101	20	17	20	37	nt
Brc1ccc(/C=N/Nc2ccc3ccccc3n2)cc1	105	35	19	48*	16	14
COc1ccc(N2C(=O)CC(Sc3nnc(-c4ccccc4)o3)C2=O)cc1 (configuration not stated)	93	41	18	53*	39	55*
Cc1cc(C)cc(C(=O)NCC(=O)OCC(=O)NC2CCCc3ccccc32)c1 (configuration not stated)	117	6	3	-10	2	nt
Cc1ccc([N+](=O)[O-])cc1NC(=S)NC(=O)CC(C)(C)C	76	41	18	43*	23	26
Cc1cc(C(=O)NNC(=S)NCc2ccco2)n(C)n1	101	0	20	-5	4	nt
N/C(=N\OC(=O)c1ccc(F)cc1)c1cccc([N+](=O)[O-])c1	98	28	15	48*	25	63*
COc1ccc(NC(=O)COC(=O)CC2CCCC2)cc1	106	31	8	-29	-7	nt
Cc1sc2nc(CN3CCOCC3)nc(Oc3ccc(NC(=O)c4ccco4)cc3)c2c1C	102	33	16	48*	18	23
CSCC(C)N1CCC(CCC(=O)NC2CC2)CC1 (configuration not stated)	87	10	5	13	4	nt
Cc1ccc(-c2csc3ncnc(-n4nnc5ccccc54)c23)cc1C	90	38	0	42*	25	31*
O=C(CCl)N1CCN(S(=O)(=O)Cc2ccccc2)CC1	123	29	17	43*	18	20
O=C(N=C1SCC(=O)N1c1ccccc1Cl)c1ccccc1	nt	35	19	42*	8	24
SMILES	CR mimetic SO	tim23-1 inh	NALP3 yeast inh	tim10-1 inh	TIM10 inh	tim10-1 conf
O=C(CNC(=O)c1ccccc1Br)N/N=C/c1ccccc1O	86	-1	5	16	15	nt
Cc1cc2c(c(C)nn2-c2ccccc2)c(=O)o1	113	8	30	11	-11	nt
CC(C)[C@H](NC(=O)N1CCn2c1nc1ccccc12)C(=O)N[C@@H](Cc1ccccc1)C(=O)O	108	3	-2	0	-3	nt
CCCC(=O)Nc1ccc(C(=O)N/N=C/c2ccc([N+](=O)[O-])o2)cc1	119	21	12	16	6	nt
Cc1ccc(CNC(=O)C2CCN(C(=O)Nc3ccccc3)CC2)cc1	105	7	10	-6	-10	nt
COCCNC(=O)c1cccc(OC2CCN(Cc3ccccc3C)CC2)c1	109	-5	9	-10	-6	nt
Cc1ccc(NC(=O)/C(C#N)=C/c2ccccc2C(F)(F)F)cc1	108	13	5	34	30	nt
CN(C)CCCN1c2ccccc2Sc2ccc(C(F)(F)F)cc21	103	21	37	44*	29	31
CC(C)c1ccc(S(=O)(=O)N2CCN(C(=O)Cc3ccsc3)CC2)cc1	105	27	15	43*	13	12
CC(C)CCn1c(S(=O)(=O)O)nc2ccccc21	98	12	11	16	-2	nt
Cc1cc(C)c(N=Cc2c(O)n(-c3nccs3)c(=O)c3ccccc23)c(C)c1	88	42	28	41*	36	32*
Cc1cccc(NC(=S)N2CCC(NC(=O)C3CCCCC3)CC2)c1	107	-4	10	1	-14	nt
N/C(=N\OC(=O)c1ccccc1Cl)c1ccncc1	123	8	9	21	14	nt
O=C(NC(=S)NCCc1ccc(Cl)cc1)c1ccco1	84	30	30	48*	35	24
CC(=O)c1ccc(N2CCN(CC(=O)N(C3CC3)C3CCS(=O)(=O)C3)CC2)c(F)c1 (configuration not stated)	86	3	12	0	0	nt
COc1ccc(C(=O)N/N=C/c2sc(N3CCOCC3)nc2-c2ccccc2)cc1OC	104	34	-1	13	-2	nt
CC(NC(=S)Nc1ccc(Cl)cc1Cl)C(c1cccs1)N1CCCC1 (configuration not stated)	89	34	14	41*	26	10
CCN(CC)CCCCN1c2ccccc2Sc2ccccc21	102	14	25	41*	12	27
O=C(O)c1ccc(-c2cccc([N+](=O)[O-])c2)o1	99	2	8	-16	-7	nt
CO/N=C/NC(=O)N1OC[C@@H]2COc3ccc4ccccc4c3[C@@H]21	99	-2	33	0	-14	nt
O=C(CSCc1cccc(Br)c1)N/N=C/c1ccc2c(c1)OCO2	98	37	23	43*	14	36*
N/C(=N\OC(=O)CCCc1ccccc1)c1ccccc1	87	35	13	45*	35	44*
COc1ccccc1NC(=S)N1CCN(c2nc(-c3ccccc3)cs2)CC1	106	25	9	47*	18	29
Cc1nn(-c2ccccc2)c(N2CCCC2)c1/C=N/NC(=S)Nc1ccccc1C(F)(F)F	112	22	22	41*	24	24
CC(=O)Nc1cccc(Oc2ncnc3scc(-c4ccc(C)cc4)c23)c1	124	9	-1	42*	20	29*

Screening data (PubChem)
